# Compounds with a hit are over-represented: about 4.1% of the library has one in this group of screens.
# AMA1 RON2 block: disrupts binding of P. falciparum AMA1 to RON2; 360,000 tested, 0.2% active; Potency, µM (doses to about 58.2 µM), without a hit: at the highest dose activity change, negative = inhibition, most hits filed as inhibitors; AID 720542; AlphaScreen AMA1-biotinylated RON2 peptide binding;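 note: 0% = vehicle wells and -100% = peptide control; nearly all actives have a fitted effect of over 45% in size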
#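 AMA1 (3D7) with his tag at 25 nM final met compounds first, then biotinylated RON2 peptide at 25 nM; detection used donor plus acceptor beads, 10 µg/mL apiece, read by AlphaScreen after 30 min at room temperature.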
# FMDV inh: antivirals against foot and mouth disease virus | FMDV antiviral cell-based qHTS | Potency, µM (series often up to 57.9 µM), for inactives: at the highest dose activity change, negative = inhibition, actives largely listed as inhibitors | 410,000 tested, 1.2% active | AID 1159524; calls by dose curve; tested in HEK293T cells; note: read-out not given here; nearly all actives have a fitted effect of over 45% in size
# AmpC no deterg: AmpC beta-lactamase inhibition without detergent; P00811; AmpC nitrocefin hydrolysis, absorbance 480 nm, 0.0001% Triton; Potency, µM (series often up to 57.1 µM), for the others: at the highest dose activity change, negative = inhibition, usual class: inhibitors; 330,000 tested, 0.52% active;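 note: plate controls were no compound for no effect and no enzyme for full effect; nearly all actives have a fitted effect of over 20% in size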
# Target sequence (P00811 whole entry, looked up): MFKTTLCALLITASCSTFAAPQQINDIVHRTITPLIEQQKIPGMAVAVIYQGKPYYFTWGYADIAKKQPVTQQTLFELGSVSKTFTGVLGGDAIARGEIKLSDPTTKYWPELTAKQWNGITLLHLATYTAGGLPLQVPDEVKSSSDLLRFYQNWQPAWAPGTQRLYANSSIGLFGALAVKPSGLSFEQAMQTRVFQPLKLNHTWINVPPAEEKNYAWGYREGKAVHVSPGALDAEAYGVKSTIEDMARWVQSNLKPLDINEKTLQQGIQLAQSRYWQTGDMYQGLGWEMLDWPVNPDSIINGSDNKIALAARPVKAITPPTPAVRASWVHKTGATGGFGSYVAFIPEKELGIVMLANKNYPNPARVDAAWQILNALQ
#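 20 mM phosphate pH 7.0 + 0.01% (detergent screen) or 0.0001% Triton X-100; 5.3 nM AmpC reagent; cpd preinc 15 min RT; nitrocefin (800 uM stock) to start; A480 q20 s × 4 min; Activity was normalised to no-enzyme and no-compound control wells.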
# Sm TGR block: S. mansoni TGR enzyme inhibition. Q962Y6. purified TGR, DTNB reduction, TNB absorbance 405 nm. Potency, µM (series often up to 114 µM), without a hit: top-dose activity change, negative = inhibition, usual class: inhibitors. 360,000 tested, 3% active; note: nearly all actives have a fitted effect of over 60% in size
#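 TGR 20 nM + NADPH 100 uM (dispensed conc.), cpd preinc 15 min RT; start with NADPH (500 uM addition) then DTNB (15 mM addition). Kinetic TNB absorbance, 405 nm filter. Four-parameter Hill fit across titration.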
# AmpC inh detg: inhibitors of E. coli AmpC beta-lactamase with detergent. 370,000 tested, 0.041% active. AmpC hydrolysis of nitrocefin, absorbance 480 nm, 0.01% Triton. Potency, µM (highest dose often 114 µM), for inactives: at the highest dose activity change, negative = inhibition, usual class: inhibitors. P00811;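 note: 0% = no-compound wells and -100% = no-enzyme wells; nearly all actives have a fitted effect of over 25% in size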
#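 20 mM phosphate pH 7.0 + 0.01% (detergent screen) or 0.0001% Triton X-100; 5.3 nM AmpC reagent; cpd preinc 15 min RT; nitrocefin (800 uM stock) to start; A480 q20 s × 4 min; Activity was normalised to no-enzyme and no-compound control wells.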
# An asterisk follows results filed as active; u = inconclusive; x = not tested or not shown; [ ] = dose if it differs, or a comment. Unless noted, calls come from the whole dose curve; as a rule, active = well fitted curve in the direction sought with a large enough effect; inconclusive = small, poorly fitted or top-dose-only effect, or another doubt; inactive = no such curve, though single readings can be large; an effect the other way counts as inactive or inconclusive. Unless noted, % is set by controls: 0 for no effect and ±100 for the full control effect; potency is the fitted concentration of half-maximal effect.
SMILES,AMA1 RON2 block,FMDV inh,AmpC no deterg,Sm TGR block,AmpC inh detg
Cc1ccc(S(=O)(=O)NCCSc2nnnn2-c2ccc(C(N)=O)cc2)cc1,1.1%,-1.0%,10µM*,-3.0%,u
CCOCCCNC(=O)C(NC(=O)C1CCC(C)CC1)C(C)C (stereo not given),x,4.7%,x,-0.2%,2.2%
O=C(CCNc1ccc(Cl)cc1)c1cccs1,5.6%[11.6 µM],23.6%,-26.8%,15.8µM*,u
Cc1cc(C(=O)CSc2nnc(-c3ccco3)o2)c(C)n1Cc1ccco1,-18.0%,-22.5%,-6.2%,u,u
O=C(Nc1nc2n(n1)C(c1ccccc1)C=C(c1ccccc1)N2)c1ccccc1 (stereo not given),x,-22.7%,x,6.31µM*,-8.0%
CCOc1ccc(C(=O)NCC(c2ccco2)S(=O)(=O)c2cccs2)cc1 (stereo not given),x,8.5%,x,5.62µM*,0.6%
CCSc1ccccc1C(=O)n1nnc2ccccc21,12.5%,u,x,20µM*,u
Fc1ccc(NC(=S)Nc2cccnc2)c(F)c1F,4.0%,-0.4%,-26.0%,14.1µM*,-10.9%
COC(=O)c1ccc(NC(=O)CN(C)S(=O)(=O)c2ccc3c(c2)CCCC(=O)N3)cc1,x,31.6µM*,x,-1.1%,17.3%
COc1ccc(-c2csc3ncnc(N4CCN(S(=O)(=O)c5ccc(C(C)=O)cc5)CC4)c23)cc1,-5.1%,u,31.6µM*,4.0%,u
O=C(NCC1CCCN(Cc2cccc(C(F)(F)F)c2)C1)c1ccc(F)cc1 (stereo not given),0.0%,-28.1%,36.0%,3.9%[57.1 µM],-2.3%
CC(C)[C@@H]1CC2=C(C(=O)OC(C)(C)O2)[C@H](CCc2ccccc2)O1,3.7%,-23.9%,x,x,x
Cc1c([N+](=O)[O-])c(C(=O)N2CCCC2)nn1C,1.9%,6.2%,-10.5%,1.1%,-10.5%
CC(C)=CCCC1(C)C=Cc2c(O)c3c(c(CC=C(C)C)c2O1)OC12C(CC4CC1C(C)(C)OC2(C/C=C(/C)C(=O)O)C4O)C3=O (stereo not given),x,-16.8%,x,x,x
CCOC(=O)c1c(-c2cccs2)csc1NC(=O)CN1CCOCC1,0.5%,u,150.1%,1.3%,-4.0%
COC(=O)C1CCCCN1Cc1ccc2c(c1)CN(C1CCSCC1)CCO2 (stereo not given),x,-4.9%,x,x,x
COc1ccc(C(=O)NCCN2Cc3cc(C)ccc3OC(C)C2)c(OC)n1 (stereo not given),x,5.4%,x,x,x
O=C(Nc1cccc(S(=O)(=O)C(F)F)c1)c1ccc(S(=O)(=O)N2CCCCC2)cc1,-26.1%,28.2µM*,-26.4%,-6.2%,u
Cc1ccc(NC(=O)CNC(=O)c2cccs2)nc1,-3.5%,33.2%,-1.9%,-0.6%,-0.2%
CCOC(=O)c1ccccc1NC(=O)C1CC(=O)N(C(C)(C)C)C1 (stereo not given),-2.3%,5.4%,3.9%,-13.7%,u
COc1cccc(CN(C(=O)c2ccco2)C2CCS(=O)(=O)C2)c1 (stereo not given),0.0%,11.5%,7.7%,-5.1%,-8.2%
CCC1CCCCN1C(=O)c1sc(-n2nc(C)c(Cc3ccccc3)c2C)nc1C (stereo not given),x,-5.4%,x,7.4%,2.6%
CS(=O)(=O)Nc1cc(C(=O)N2CCNC(=O)C2)c2c(c1)ncn2CCc1ccccc1,x,-2.0%,x,x,x
Cc1ccc(/C=C/C(=O)O)cc1S(=O)(=O)N(C)CCO,24.4%,-3.5%,-30.4%,22.4µM*,-12.3%
COc1cc(NC(=O)COc2cc(O)c3c(c2)OC(C)(C)CC3=O)cc(OC)c1OC,-10.5%,3.98µM*,54.2%,-12.5%,u
COc1cc(C2CC(=O)N(Cc3cccc(F)c3)c3ccccc3S2)cc(OC)c1OC (stereo not given),x,25.1µM*,x,0.4%,-2.9%
CCC1(CC)NC(=O)N(CC(=O)NC(=O)NCc2ccccc2)C1=O,2.1%,-28.8%,-4.3%,22.4µM*,1.1%
COc1cc(C)c(CN2C[C@H](Sc3nc4ccccc4[nH]3)C[C@H]2C(=O)N(C)C)cc1C,x,-12.4%,x,x,x

# Compound activity from PubChem.
